Bioassay records deposited in PubChem BioAssay by NMMLSC.
Most compounds without a hit are left out; they make up all but 2.5% or so of the library.
MEKK3 PB1 HTS = MEKK3-MEK5 PB1 interaction, increase or decrease; Q99759; bead-based flow cytometry, Alexa488-MEK5 binding to MEKK3; actives lie on both sides; 0 = blocked by unlabeled MEK5, 100 = vehicle; binding response (% of control), % at 10 µM; 290,000 compounds, 1.4% hits;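 active = binding response more than 3 SD above or below the average of its plate-row segment, actives on both sides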;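 note: Alexa488 bead fluorescence after subtracting the streptavidin-only scavenger bead signal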
Target sequence (Q99759 whole entry, looked up): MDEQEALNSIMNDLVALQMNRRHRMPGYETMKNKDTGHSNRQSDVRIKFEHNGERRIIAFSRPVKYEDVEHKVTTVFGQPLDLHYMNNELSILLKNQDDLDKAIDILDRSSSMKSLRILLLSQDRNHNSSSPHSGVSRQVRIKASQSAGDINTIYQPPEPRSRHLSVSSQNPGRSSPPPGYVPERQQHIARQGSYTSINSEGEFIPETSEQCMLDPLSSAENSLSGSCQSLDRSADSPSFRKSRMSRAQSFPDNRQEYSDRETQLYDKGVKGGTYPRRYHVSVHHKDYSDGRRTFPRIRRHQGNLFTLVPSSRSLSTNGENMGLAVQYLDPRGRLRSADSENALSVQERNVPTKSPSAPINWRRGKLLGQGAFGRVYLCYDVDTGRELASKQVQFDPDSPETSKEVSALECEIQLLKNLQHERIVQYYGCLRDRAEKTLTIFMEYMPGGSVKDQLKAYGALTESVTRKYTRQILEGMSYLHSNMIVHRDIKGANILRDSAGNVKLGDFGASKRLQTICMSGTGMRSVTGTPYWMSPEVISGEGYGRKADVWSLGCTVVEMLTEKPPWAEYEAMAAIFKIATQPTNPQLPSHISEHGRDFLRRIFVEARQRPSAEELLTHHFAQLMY
MEKK2 WT-MEK5 = raises or lowers MEK5 binding to wildtype human MEKK2 PB1 domain. bead flow cytometry, Alexa488-MEK5 binding to MEKK2 WT; actives lie on both sides. binding response (% of control), % at 10 µM. 290,000 compounds, 1.1% hits. AID 1531; in the data active = binding response below about 67% or above about 130%
GRK2 inh = blocks RNA aptamer binding to human GRK2; bead flow cytometry, FAM-aptamer displacement from GRK2; P25098; 330,000 compounds, 0.59% hits; inhibition of aptamer binding, % at 10 µM;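 active = inhibition of aptamer binding above 40%, roughly 3 SD of noise, on plates passing a quality check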;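 note: median bead fluorescence of bound FAM aptamer so fluorescent compounds give negative values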
MEKK2mut PB1 HTS = signal of MEK5 binding to mutant human MEKK2 PB1 domain | bead flow cytometry, Alexa488-MEK5 binding to MEKK2 mutant | percent response, % at 10 µM | 290,000 compounds, 0.35% hits; in the data active = percent response above about 24%, passing the limit was not always enough
GRK2 inh confirm = human GRK2 inhibition confirmation, cherry pick 1 | 2,000 compounds, 4% hits | AID 504451 | bead-bound GRK2, FAM-aptamer displacement, flow cytometry | aptamer displacement, % at 10 µM | shares compounds with GRK2 inh;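 active = aptamer displacement above 40%, near three times the noise of non-fluorescent compounds, on plates passing quality checks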;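 note: negative values mostly reflect intrinsic compound fluorescence rather than true enhancement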
Aptamer quench 1 = quenches fluorescent RNA aptamer, GRK2 hit artifact. shares compounds with GRK2 inh. Fluorescent RNA aptamer beads, quenching, flow cytometry; active compounds read high. fluorescence change (kMESF span), kMESF (test concentration not listed). 110 tested, under 10 active. AID 504521;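 active = compounds whose bead fluorescence drops by more than 37 kMESF across the dose range, marking them as dye quenchers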
Aptamer quench SP = counter-screen for GRK2 aptamer inhibitors: fluorescent aptamer quenchers | shares compounds with GRK2 inh | Carboxyfluorescein RNA aptamer on beads, flow cytometry quenching; active compounds read low | fluorescence response (% of DMSO), % at 10 µM | 2,000 tested, under 10 active;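 active = compounds that quench the bead-bound fluorescent RNA probe, cutting fluorescence to under half of the solvent control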;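 note: counterscreen run without GRK2 so only probe quenching by compound is measured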
GRK2 CP2 = human GRK2 inhibition confirmation, cherry pick 2. shares compounds with GRK2 inh. bead-bound GRK2, FAM-aptamer displacement, flow cytometry. inhibition of aptamer binding, % at 10 µM. 360 tested, under 10 active. AID 504782;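 active = inhibition of aptamer binding above 40%, about triple the noise seen with nonglowing compounds, on plates passing quality control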;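 note: negative values mostly come from compounds that fluoresce themselves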
FAM quench SP = counter-screen for GRK2 binding hits: quenchers of fluorescent RNA aptamer; shares compounds with GRK2 inh; carboxyfluorescein RNA aptamer beads, flow cytometry quenching; active compounds read low; fluorescence response vs DMSO, % at 10 µM; 360 tested, under 10 active;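 active = response vs DMSO under 50%, meaning signal dropped by over half, treated as fluorescence quencher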;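 note: labelled aptamer on streptavidin beads without GRK2 as a quench counter-screen; 100% = bead fluorescence of DMSO wells and lower means quenching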
Numbers without * were called inactive.

How did C[N+]1(C)C2CC(OC(=O)C(CO)c3ccccc3)CC1C1OC12 (stereo not drawn) do in these assays?
GRK2 inh: 2

What do the screens show for `NC(=O)C1CCN(/C=C2\C(=O)NC(=O)N(Cc3ccco3)C2=O)CC1`?
MEKK3 PB1 HTS: 56; MEKK2 WT-MEK5: 50; GRK2 inh: 47*; MEKK2mut PB1 HTS: -7; GRK2 inh confirm: 20; Aptamer quench SP: 99

What do the screens show for `CCSC(=O)N1CCCCCC1`?
GRK2 inh: 2

What do the screens show for `COC(=O)c1ccc(NC(=O)NC(=O)Oc2ccccc2)cc1`?
GRK2 inh: 81*; GRK2 inh confirm: -1; Aptamer quench SP: 98

Results for CN1CCN(c2ccc(C(N)=O)cc2N)CC1 ?
GRK2 inh: 43*; GRK2 inh confirm: -2; Aptamer quench SP: 102

How did N#CCCn1cc(C(=O)Nc2ccc([N+](=O)[O-])cc2)c(-c2ccc3c(c2)OCCO3)n1 do in these assays?
MEKK3 PB1 HTS: 102; MEKK2 WT-MEK5: 127; GRK2 inh: 66*; MEKK2mut PB1 HTS: 4; GRK2 CP2: 22; FAM quench SP: 100

Results for O=C1NC(=O)N(c2ccc3c(c2)OCO3)C(=O)/C1=C/c1ccc(N2CCCCC2)o1 ?
MEKK3 PB1 HTS: 103; MEKK2 WT-MEK5: 103; GRK2 inh: 0; MEKK2mut PB1 HTS: 1

Results for CC(=O)c1ccc2c(c1)C1C(Cl)C(Sc3ccccc3[N+](=O)[O-])CC1C(C(=O)O)N2 (stereo not drawn) ?
MEKK3 PB1 HTS: 95; MEKK2 WT-MEK5: 94; GRK2 inh: 5; MEKK2mut PB1 HTS: -1

How did O=C1NC(=O)N(c2ccc3c(c2)OCO3)C(=O)/C1=C\c1ccc(-c2ccccc2C(=O)O)o1 do in these assays?
MEKK3 PB1 HTS: 100; MEKK2 WT-MEK5: 98; GRK2 inh: 60*; MEKK2mut PB1 HTS: -5; GRK2 inh confirm: 47*; Aptamer quench 1: 4.3; Aptamer quench SP: 96

Results for CCN(CC)c1ccc(N=Cc2c(O)n(-c3ccccc3C)c(=O)[nH]c2=O)cc1 ?
MEKK3 PB1 HTS: 96; MEKK2 WT-MEK5: 91; GRK2 inh: 27; MEKK2mut PB1 HTS: -2; GRK2 inh confirm: 0; Aptamer quench SP: 107

What do the screens show for `CCOc1ccccc1-n1c(O)c(C=Nc2ccc(N(CC)CC)cc2)c(=O)[nH]c1=O`?
MEKK3 PB1 HTS: 101; MEKK2 WT-MEK5: 99; GRK2 inh: 1; MEKK2mut PB1 HTS: 8

How did O=C(O)c1cccc2c1NC(C(=O)O)C1CC(Sc3ccccc3[N+](=O)[O-])C(Cl)C21 (stereo not drawn) do in these assays?
MEKK3 PB1 HTS: 103; MEKK2 WT-MEK5: 95; GRK2 inh: 60*; MEKK2mut PB1 HTS: -1; GRK2 inh confirm: 41*; Aptamer quench 1: 8.5; Aptamer quench SP: 104

How did COC(=O)C1=C(c2ccccc2OCc2ccccc2)C[C@@H]2CC[C@H]1N2C(=O)NCCCOC(C)C do in these assays?
GRK2 inh: 0

How did CN1CCN(c2ccc(C(F)(F)F)cc2N)CC1 do in these assays?
MEKK3 PB1 HTS: 100; MEKK2 WT-MEK5: 88; GRK2 inh: 2; MEKK2mut PB1 HTS: -10

Results for COC(=O)C1=C(c2cccc(C#N)c2)C[C@@H]2CC[C@H]1N2C(=O)N1CCCCC1 ?
GRK2 inh: 4

What do the screens show for `O=C(Nc1ccccc1)Oc1ccccc1`?
MEKK3 PB1 HTS: 101; MEKK2 WT-MEK5: 101; GRK2 inh: 3; MEKK2mut PB1 HTS: 0

Results for COC(=O)C1=C(c2cccc(OCc3ccccc3)c2)C[C@@H]2CC[C@H]1N2C(=O)NCc1ccccc1C(F)(F)F ?
GRK2 inh: 0
